A short description of test [1]: optical density shifts of acrAB sulA E. coli – strain DRC41, OD650, 48 h, E. coli filamentation inducer project, primary screen (AID 1152).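 Also: E. coli MC1000 strain DRC41 lacking acrAB efflux pump and sulA.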 To be noted: higher = more signal, called active from +8 up or from −8 down.
The nature of test [2]: probe aLefty1 binding on compound microarray – biochemical, small-molecule microarray, 635/667 nm fluorescence, primary screen (AID 1153).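 Also: score merges spot fluorescence with signal-to-noise ratio from the scanned slide images.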 The following applies: higher = more signal.
Test [3] can be described thus: plasmodial surface anion channel blockers, osmotic lysis – cell-based, P. falciparum Indochina, OD700, 1 h, primary screen (AID 1154). The following applies: P. falciparum Indochina infected RBC osmotic lysis, higher = more signal, called active from +8 up or from −8 down.
Test [4] is described as follows: plasmodial surface anion channel blockers, osmotic lysis – cell-based, P. falciparum Indochina, OD700, 2 h, primary screen (AID 1155).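 Also: lysis reports solute entry through the parasite surface anion channel PSAC.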 The following applies: P. falciparum Indochina infected erythrocytes, higher = more signal, called active from +8 up or from −8 down.
The nature of test [5]: changes in parasitized red cell lysis, either direction – P. falciparum Indochina, OD700, 3 h, PSAC antagonist project, primary screen (AID 1156). To be noted: P. falciparum-infected erythrocytes, osmotic lysis, higher = more signal, called active from +8 up or from −8 down.
The nature of test [6]: plasmodial surface anion channel blockers, osmotic lysis – cell-based, P. falciparum Indochina, OD700, 18 h, primary screen (AID 1157). To be noted: P. falciparum Indochina infected erythrocytes, osmotic lysis OD700, 18 h; higher = more signal, called active from +8 up or from −8 down.
The nature of test [7]: S6 kinase pathway phospho-S6 level changes – cell-based, A549, cytoblot, luminescence, serum-stimulated, primary screen (AID 1158).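 Also: serum-stimulated A549 lung adenocarcinoma cells; signal is phosphorylated S6 detected by cytoblot immunostaining with HRP secondary.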 The following applies: 5 h, higher = more signal.
Test [8] deals with NADPH oxidase 2 (Homo sapiens) (UniProt P04839). Description: compounds shifting NOX2 Amplex Red fluorescence – cell-based, HEK293-NOX2, PMA-stimulated, NOX inhibitor project, primary screen (AID 1159). Also: test concentration not given here. The following applies: 45 min, higher = more signal, called active from +8 up or from −8 down.
NADPH oxidase 2 (Homo sapiens), sequence (P04839 whole entry, looked up): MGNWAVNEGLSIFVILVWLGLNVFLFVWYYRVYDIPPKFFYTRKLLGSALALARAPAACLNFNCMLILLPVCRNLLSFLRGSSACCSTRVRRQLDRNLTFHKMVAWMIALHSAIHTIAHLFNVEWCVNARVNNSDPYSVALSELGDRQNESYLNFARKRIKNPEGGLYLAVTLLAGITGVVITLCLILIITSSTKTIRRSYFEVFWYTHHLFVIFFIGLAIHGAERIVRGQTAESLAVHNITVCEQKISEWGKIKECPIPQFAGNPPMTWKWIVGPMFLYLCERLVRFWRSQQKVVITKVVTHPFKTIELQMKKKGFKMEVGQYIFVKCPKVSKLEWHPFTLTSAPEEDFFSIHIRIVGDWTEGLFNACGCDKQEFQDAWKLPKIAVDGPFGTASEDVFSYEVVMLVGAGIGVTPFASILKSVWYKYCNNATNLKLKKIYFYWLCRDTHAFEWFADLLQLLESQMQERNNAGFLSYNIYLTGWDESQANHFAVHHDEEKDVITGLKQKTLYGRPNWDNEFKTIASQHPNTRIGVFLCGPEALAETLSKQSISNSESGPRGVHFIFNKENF
Test [9] has as its target NADPH oxidase 4 (Homo sapiens) (UniProt Q9NPH5). Description: compounds shifting NOX4 Amplex Red fluorescence – cell-based, HEK293-NOX4, tetracycline-induced, NOX inhibitor project, primary screen (AID 1160). The following applies: HEK293-NOX4, Amplex Red H2O2 fluorescence, 45 min; higher = more signal, called active from +8 up or from −8 down.
The target in test [10] is NADPH oxidase 5 (Homo sapiens) (UniProt Q96PH1). In words: compounds shifting NOX5 Amplex Red fluorescence – cell-based, HEK293-NOX5, NOX inhibitor project, primary screen (AID 1161). To be noted: HEK293-NOX5, ionomycin, 45 min, higher = more signal.
NADPH oxidase 5 (Homo sapiens), sequence (Q96PH1 whole entry, looked up): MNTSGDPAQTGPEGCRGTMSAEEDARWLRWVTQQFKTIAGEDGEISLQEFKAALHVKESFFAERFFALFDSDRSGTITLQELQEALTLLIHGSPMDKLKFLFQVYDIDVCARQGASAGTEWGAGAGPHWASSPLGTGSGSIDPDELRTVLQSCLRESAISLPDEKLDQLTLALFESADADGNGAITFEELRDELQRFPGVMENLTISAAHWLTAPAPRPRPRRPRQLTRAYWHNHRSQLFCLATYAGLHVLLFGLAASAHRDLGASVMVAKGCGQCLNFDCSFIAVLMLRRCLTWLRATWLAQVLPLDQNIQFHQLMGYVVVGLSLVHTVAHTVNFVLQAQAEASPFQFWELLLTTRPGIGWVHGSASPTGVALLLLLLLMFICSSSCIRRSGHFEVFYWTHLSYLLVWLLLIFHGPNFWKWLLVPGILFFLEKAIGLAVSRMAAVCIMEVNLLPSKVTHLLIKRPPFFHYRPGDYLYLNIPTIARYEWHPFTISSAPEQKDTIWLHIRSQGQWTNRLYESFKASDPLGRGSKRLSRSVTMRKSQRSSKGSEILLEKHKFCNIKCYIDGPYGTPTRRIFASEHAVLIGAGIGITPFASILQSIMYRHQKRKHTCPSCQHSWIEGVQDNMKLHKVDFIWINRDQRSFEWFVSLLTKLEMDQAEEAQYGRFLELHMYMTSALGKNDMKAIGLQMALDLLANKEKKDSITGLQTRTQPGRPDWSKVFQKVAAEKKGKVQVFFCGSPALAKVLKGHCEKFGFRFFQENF
Test [11] can be described thus: compound effects on lung adenocarcinoma cell viability – A549, calcein-AM fluorescence, 48 h, basal, profiling panel (AID 1162). Also: test concentration not given here. To be noted: higher = more signal.
Test [12] is described as follows: compound effects on differentiated 3T3-L1 adipocyte viability – cell-based, 3T3-L1 adipocytes, calcein-AM fluorescence, 48 h, basal, profiling panel (AID 1163). Also: test concentration not given here. To be noted: 3T3-L1 adipocytes viability, higher = more signal.
Test [13] in a line: compound effects on hepatocellular carcinoma cell viability – HepG2, calcein-AM fluorescence, 48 h, basal, profiling panel (AID 1164). Also: test concentration not given here. The following applies: higher = more signal.
Test [14] is described as follows: compound effects on multiple myeloma cell viability – MM1S, calcein-AM fluorescence, 48 h, basal, profiling panel (AID 1165).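 Also: viability of MM1S multiple myeloma cells under basal unstimulated conditions; test concentration not given here.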 The following applies: higher = more signal.
Test [15] can be described thus: calcein-AM signal in unstimulated myeloma cells – cell-based, calcein-AM fluorescence, 48 h, PK04 Diversity Set, profiling panel (AID 1166).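 Also: cells grown under basal conditions without added stimulus; test concentration not given here.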 The following applies: RPMI8226 myeloma viability, higher = more signal.
Test [16] is described as follows: JC-1 mitochondrial signal, unstimulated HepG2 cells – cell-based, JC-1 fluorescence, 24 h, 100 nL compound, profiling panel (AID 1167). Also: test concentration not given here. The following applies: HepG2 mitochondrial potential, higher = more signal.
Test [17] in a line: JC-1 mitochondrial signal, unstimulated adipocytes – cell-based, JC-1 fluorescence, 3T3-L1 adipocytes, 24 h, 100 nL compound, profiling panel (AID 1168). Also: test concentration not given here. To be noted: JC-1 mitochondrial fluorescence, higher = more signal, called active from +8 up or from −8 down.
The nature of test [18]: JC-1 mitochondrial signal, unstimulated myeloma cells – cell-based, JC-1 fluorescence, RPMI8226, 24 h, 100 nL compound, profiling panel (AID 1169). Also: test concentration not given here. To be noted: JC-1 mitochondrial potential fluorescence, higher = more signal.
Test [19] can be described thus: JC-1 mitochondrial signal, unstimulated MM1S myeloma – cell-based, JC-1 fluorescence, 24 h, 100 nL compound, profiling panel (AID 1170). Also: test concentration not given here. To be noted: MM1S mitochondrial potential, higher = more signal.
Test [20] can be described thus: resazurin metabolic signal in A549 cells – cell-based, resazurin fluorescence, 24 h, PK04 Diversity Set, profiling panel (AID 1171). Also: test concentration not given here. The following applies: A549 viability, higher = more signal, called active from +8 up or from −8 down. (In general: Alamar Blue is a resazurin reagent that responds to reducing activity.)

Each structure is given as a SMILES string. The source made the active and inactive calls.

NADPH oxidase 4 (Homo sapiens), sequence (Q9NPH5 whole entry, looked up): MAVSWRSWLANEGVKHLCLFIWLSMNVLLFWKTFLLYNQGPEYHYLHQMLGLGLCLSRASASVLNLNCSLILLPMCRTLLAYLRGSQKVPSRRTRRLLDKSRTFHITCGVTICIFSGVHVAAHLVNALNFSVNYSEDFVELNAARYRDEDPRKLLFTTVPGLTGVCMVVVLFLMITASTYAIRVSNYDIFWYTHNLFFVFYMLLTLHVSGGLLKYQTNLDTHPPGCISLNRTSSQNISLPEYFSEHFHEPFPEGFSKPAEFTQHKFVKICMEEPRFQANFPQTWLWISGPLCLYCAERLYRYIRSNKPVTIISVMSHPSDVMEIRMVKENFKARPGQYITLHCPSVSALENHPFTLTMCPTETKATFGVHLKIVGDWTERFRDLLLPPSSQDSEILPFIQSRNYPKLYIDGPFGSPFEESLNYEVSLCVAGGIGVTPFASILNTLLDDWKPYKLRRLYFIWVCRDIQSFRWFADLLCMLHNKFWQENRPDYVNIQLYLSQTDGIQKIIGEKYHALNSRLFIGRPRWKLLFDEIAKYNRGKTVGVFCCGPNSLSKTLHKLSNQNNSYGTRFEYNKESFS

Consider `CCOC(=O)C1=CCC(c2cccc3ccccc23)N(S(=O)(=O)c2ccc(C)cc2)C1` (stereo not given), for which the z-score in test [1] was -0.894 (inactive); in [3], 1.49 (inactive); in [4] it was 0.902 (inactive); in test [5], -1.54 (inactive); in [6], 0.411 (inactive); in test [7], -0.415. Further, the z-score in [8] is 1.42 (inactive); in [9], 1.17 (inactive); in [10] it was 1.49; in [11], -0.989; in test [12] it was -1; in test [13], -0.106. Also, the z-score in [14] was -0.0257; in test [15], 0.291; in test [16], 1.98; in [17], -0.759 (inactive); in test [18], -0.498; in [19] it was -1.64. Besides, in test [20], the z-score was -0.658 (inactive). The composite z-score in test [2] is 0.071.

Take `CCCCCCc1nc(C2CC2)c(C)c2c1[Si](C(C)C)(C(C)C)OC2`: the z-score in test [1] is 2.16 (inactive); in [3], 2.89 (inactive); in [4], 0.176 (inactive); in [5] it was -0.162 (inactive); in test [6], 0.0166 (inactive); in test [7], 3.38. Moreover, the z-score in test [8] was -0.579 (inactive); in test [9], -0.404 (inactive); in test [10] it was -1.38; in [11], 0.632; in test [12], 2.88; in test [13] it was -0.693. For the same compound, the z-score in test [14] is -0.155; in [15], -0.499; in [16], 0.366; in test [17], 1.56 (inactive); in test [18] it was 0.296; in test [19], 0.419. Further, the z-score in [20] is -0.207 (inactive). Moreover, in [2], the composite z-score was -0.196.

Take `CO[C@H]1O[C@H](CO)[C@@H](OC(=O)Nc2ccccc2)[C@H](OC(=O)Nc2ccc3c(c2)OCO3)[C@@H]1OC(=O)Nc1ccc2c(c1)OCO2`: the z-score in test [1] was 1.44 (inactive); in test [3] it was 9.35 (active); in [4], -0.145 (inactive); in test [5], 1.78 (inactive); in test [6], -2 (inactive); in [7] it was 1.27. For the same compound, the z-score in test [8] is 0.679 (inactive); in [9] it was 0.0792 (inactive); in test [10], -0.922; in test [11] it was 0.307; in [12] it was 0.85; in test [13], 0.17. Further, the z-score in test [14] was -1.51; in test [15], -0.735; in test [16] it was -0.493; in test [17], 2.84 (inactive); in test [18] it was 0.105; in test [19] it was 0.327. In addition, the z-score in test [20] is -0.429 (inactive). Also, in test [2], the composite z-score was 0.273.

Take `COCCOC(=O)N1C(=O)[C@@]2(c3ccccc31)[C@H](C(=O)N1CCc3cc(OC)c(OC)cc3C1)[C@H]1C(=O)O[C@H](c3ccccc3)[C@H](c3ccccc3)N1[C@@H]2c1ccccc1OCCO`: the z-score was 2.1 (inactive) in test [1]; 8.34 (active) in [3]; 1.35 (inactive) in test [4]; 1.38 (inactive) in [5]; 0.123 (inactive) in test [6]; 2.25 in test [7]. The z-score in test [8] was 2.12 (inactive); in test [9] it was 1.46 (inactive); in test [10], 0.00739; in test [11] it was 1.57; in test [12] it was 1.3; in test [13], -0.478. Moreover, the z-score in test [14] was -1.2; in [15] it was -0.222; in test [16], 1.24; in test [17], 0.407 (inactive); in test [18] it was -0.181; in [19], -0.238. For the same compound, the z-score in test [20] was 0.725 (inactive). In [2], this compound gave a composite z-score of 0.391.

For the compound `C=CC(=O)O[C@@H](Cc1ccccc1)[C@H]1C2C=CCCC=C2CN1Cc1cccc(Cl)c1` (stereo not given in full), the z-score in [1] was 3.24 (inactive); in [3], 1.35 (inactive); in [4], 0.893 (inactive); in test [5] it was 0.781 (inactive); in [6], 0.182 (inactive); in [7], 0.711. The z-score is -0.192 (inactive) in [8]; 0.758 (inactive) in test [9]; 0.467 in [10]; 1.07 in [11]; 0.392 in test [12]; 0.216 in test [13]. In addition, the z-score in test [14] is -3.14; in test [15] it was -2.84; in [16], 0.687; in test [17] it was 0.0156 (inactive); in [18] it was -0.233; in test [19], 0.453. The z-score in [20] was 1.11 (inactive). Further, in test [2], the composite z-score is -0.378.

On to `CC(C)[Si](OCCCNS(=O)(=O)c1ccc(Br)cc1)(C(C)C)C(C)C`, for which the z-score in test [1] is 3.27 (inactive); in test [3], 0.869 (inactive); in test [4], 0.0808 (inactive); in [5] it was -3.37 (inactive); in test [6] it was -0.442 (inactive); in test [7], 4.17. The z-score was 1.84 (inactive) in test [8]; -0.843 (inactive) in test [9]; -3.06 in [10]; 0.0609 in test [11]; 0.279 in test [12]; -2.5 in [13]. In addition, the z-score in test [14] was -3.23; in test [15], -4.09; in [16] it was -3.5; in [17], 2.29 (inactive); in test [18], -0.218; in test [19], 0.727. In addition, the z-score in test [20] was -0.116 (inactive). This compound returned a composite z-score in test [2] of -0.0236.

On to `C/C(=N\O)C(=O)NCCCCCNC(=O)OCc1ccccc1`, for which the z-score is 1.93 (inactive) in [1]; 15.4 (active) in test [3]; 2.09 (inactive) in test [4]; -0.222 (inactive) in [5]; 0.501 (inactive) in test [6]; -0.246 in test [7]. Also, the z-score in test [8] was -0.459 (inactive); in test [9], 0.0531 (inactive); in test [10] it was -0.588; in test [11] it was 1.3; in test [12], 0.895; in test [13], 0.206. Also, the z-score in test [14] was 0.476; in test [15], 0.239; in [16], 1.09; in test [17] it was 0.334 (inactive); in [18] it was -0.561; in [19], 1.24. For the same compound, the z-score in test [20] was 0.707 (inactive). Besides, the composite z-score in test [2] is -0.194.

`CCOC(=O)C[C@H]1[C@H](OC(=O)Cc2ccc3c(c2)OCO3)[C@@H](NC(=O)CC(C)C)c2cc(OCCCO)ccc2N1C(=O)c1ccccc1`: the z-score in [1] was 2.39 (inactive); in [3] it was 0.4 (inactive); in [4], -1.02 (inactive); in test [5], -0.462 (inactive); in test [6], -1.5 (inactive); in test [7], 0.622. For the same compound, the z-score is 0.337 (inactive) in test [8]; 0.52 (inactive) in test [9]; 0.47 in test [10]; 2.34 in [11]; -0.148 in test [12]; 0.978 in test [13]. Besides, the z-score was 0.532 in [14]; 2.13 in test [15]; 1.78 in test [16]; 1.58 (inactive) in test [17]; -0.0658 in test [18]; 0.751 in test [19]. Besides, the z-score in [20] was 1.16 (inactive). Besides, the composite z-score in [2] came out at 0.0698.

Consider `CC(C)NC(=O)[C@@]1(Cc2ccccc2I)c2ccccc2C(=O)N(C2CCCCC2)[C@H]1c1ccc(CO)cc1`, for which the z-score in [1] is 0.151 (inactive); in test [3], 7.99 (inactive); in [4] it was 1.13 (inactive); in test [5] it was 3.67 (inactive); in test [6], 1.28 (inactive); in test [7] it was 0.274. Besides, the z-score is 0.988 (inactive) in test [8]; -1.77 (inactive) in [9]; -1.42 in test [10]; 0.377 in test [11]; 0.967 in test [12]; -0.476 in test [13]. Moreover, the z-score was -0.533 in test [14]; -3.89 in test [15]; 1.54 in test [16]; -0.68 (inactive) in test [17]; -0.941 in [18]; -1.36 in test [19]. Further, in [20], the z-score was 0.778 (inactive). In addition, in test [2], the composite z-score is 0.149.

(Values after PubChem BioAssay.)
